KDM5B inh: KDM5B demethylase inhibition; Potency, µM (highest dose often 57.7 µM), usual class: inhibitors; hit rate 2.6% among 220,000; KDM5B demethylase, FDH-coupled NADH fluorescence (FDH is formaldehyde dehydrogenase); AID 1347165; active = well fitted inhibition curve with a large enough effect; note: 0% is about no effect; nearly all actives have a fitted effect of over 70% in size
Target sequence (Q9UGL1 whole entry, looked up): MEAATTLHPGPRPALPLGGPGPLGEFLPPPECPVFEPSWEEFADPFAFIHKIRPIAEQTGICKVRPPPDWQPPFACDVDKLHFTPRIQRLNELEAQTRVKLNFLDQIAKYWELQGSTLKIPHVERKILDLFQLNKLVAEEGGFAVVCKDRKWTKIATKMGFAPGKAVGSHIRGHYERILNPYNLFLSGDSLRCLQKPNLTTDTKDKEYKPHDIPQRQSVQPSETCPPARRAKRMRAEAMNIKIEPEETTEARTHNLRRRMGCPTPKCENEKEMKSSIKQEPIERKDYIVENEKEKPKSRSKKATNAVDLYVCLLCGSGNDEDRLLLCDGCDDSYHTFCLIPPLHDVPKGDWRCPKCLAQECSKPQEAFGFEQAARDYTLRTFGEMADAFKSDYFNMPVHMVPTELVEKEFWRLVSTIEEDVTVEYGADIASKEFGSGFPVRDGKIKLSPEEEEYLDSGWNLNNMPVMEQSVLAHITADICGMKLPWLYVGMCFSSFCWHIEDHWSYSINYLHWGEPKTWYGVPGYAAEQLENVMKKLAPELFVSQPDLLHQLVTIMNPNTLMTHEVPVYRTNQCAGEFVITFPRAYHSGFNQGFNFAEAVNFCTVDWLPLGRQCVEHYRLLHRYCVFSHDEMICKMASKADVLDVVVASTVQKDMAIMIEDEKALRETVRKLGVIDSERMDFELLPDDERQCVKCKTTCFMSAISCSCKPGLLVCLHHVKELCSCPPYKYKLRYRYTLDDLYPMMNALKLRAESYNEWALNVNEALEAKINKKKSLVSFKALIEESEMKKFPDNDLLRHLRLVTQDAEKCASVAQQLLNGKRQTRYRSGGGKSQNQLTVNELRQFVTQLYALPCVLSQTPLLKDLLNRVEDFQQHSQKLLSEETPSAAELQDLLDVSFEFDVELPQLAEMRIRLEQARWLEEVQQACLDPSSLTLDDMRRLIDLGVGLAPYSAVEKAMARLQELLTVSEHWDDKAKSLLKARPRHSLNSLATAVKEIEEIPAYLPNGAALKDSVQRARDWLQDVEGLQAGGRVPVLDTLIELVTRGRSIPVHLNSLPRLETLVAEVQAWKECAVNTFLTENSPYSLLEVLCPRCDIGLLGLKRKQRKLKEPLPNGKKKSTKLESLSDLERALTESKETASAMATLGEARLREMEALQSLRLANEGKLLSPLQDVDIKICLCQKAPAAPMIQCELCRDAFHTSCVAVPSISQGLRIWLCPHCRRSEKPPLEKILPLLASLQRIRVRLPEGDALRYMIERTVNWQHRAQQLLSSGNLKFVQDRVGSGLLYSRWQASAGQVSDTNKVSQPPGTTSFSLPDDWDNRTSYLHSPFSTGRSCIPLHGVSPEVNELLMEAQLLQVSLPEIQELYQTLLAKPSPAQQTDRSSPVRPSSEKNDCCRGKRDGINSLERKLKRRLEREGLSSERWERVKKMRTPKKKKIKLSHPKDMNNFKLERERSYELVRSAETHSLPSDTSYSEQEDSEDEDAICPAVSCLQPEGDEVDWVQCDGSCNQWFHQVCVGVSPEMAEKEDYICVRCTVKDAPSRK
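qHTS format, multiple compound concentrations. Buffer 50 mM HEPES pH 7.5/0.01% Tween-20; 200 nM KDM5BΔAP final; 10 min compound preincubation; substrate-mix levels 12.5 µM peptide, 25 µM α-KG, 0.25 mM NAD⁺; 30 min RT; ΔRFU.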
The depositor's hits bear a star; i = inactive; + = active, no number. This excerpt belongs to a sample that is enriched for hits. Potency is the fitted concentration of half-maximal effect.

SMILES	KDM5B inh
CC(C)c1cc(N2CCN(C)CC2)n2c(nc3ccccc32)c1C#N	i
CCc1ccc(NC(=O)Cn2c(-c3cccc(Cl)c3)nc(C)c(CCO)c2=O)cc1	i
O=C(Cc1cccs1)N1CCN(c2cc(C(F)(F)F)ncn2)CC1	i
CCCc1cc(C(=O)N2CCCC3(CCC(=O)N(CCOC)C3)C2)cs1 (stereo not given)	i
CN(C)C(=O)N1CCC2(CC1)CN(Cc1ccncc1)Cc1ccccc1O2	i
CN1CCN(Cc2ccc(Nc3cnc4ccc(-n5ccnc5)nn34)cc2)CC1	i
N#Cc1ccccc1C(=O)c1ccc(Br)cc1	i
CCCC(=O)N1CCC(O)(c2ccccc2)[C@H](N2CCCC2)C1 (stereo not given in full)	10µM*
Cc1nc2cc(NS(=O)(=O)c3cccc(Cl)c3)ccc2o1	i
CC(C)NC(=O)C(C)c1ccc([N+](=O)[O-])cc1 (stereo not given)	i
CC(=O)N1CCC(Cc2nc(-c3ccccc3)n[nH]2)CC1	20µM*
CC(C)c1cc(C(=O)NC2CCN(c3ncccc3C#N)CC2)n(C)n1	22µM*
COC(=O)c1cc(C2CC2)nc2c1c(C)nn2CC(=O)NC(C)C	i
O=C(O)CCC(=O)N1Cc2ccccc2CC2(CCCCN2CCc2ccccc2)C1 (stereo not given)	+
O=C(Cn1ccc2ccccc21)Nc1ccc2c(c1)OCCO2	i
N#Cc1cccc(C(=O)N2CCCCCCNC(=O)[C@@H]3C[C@@H](c4nc(Cc5ccccc5)no4)C[C@@H]32)c1	i
CC(C)OCc1ccccc1CNS(=O)(=O)c1ccc(Br)cc1Cl	i
N#Cc1c(C(F)(F)F)cc(-c2ccccc2)nc1SC/C=C/c1ccccc1	i
CC(C)c1ccc(NC(=O)C2CC(=O)NC(N3CCN(c4ccc(F)cc4)CC3)=N2)cc1 (stereo not given)	i
COc1ccccc1CC(=O)N1CCCc2ncc(C(=O)NCCOc3ccccc3)cc21	i
CC(C)NC(=O)C(=O)N1CCN(c2ccnc3c(F)ccc(F)c23)CC1	i
CN(C)c1ccc(-c2noc([C@@H]3CCCN3C3CCOCC3)n2)cn1	i
CC(C)c1nnnn1[C@H]1CO[C@H]2[C@@H]1OC[C@H]2OC(=O)Nc1cccc(C#N)c1	i
Cc1cc(NCCc2cnccn2)nc(-c2ccccc2O)n1	i
O=C(NCCCn1ccnc1)c1ccc(-c2ccccc2)cc1	i
SMILES	KDM5B inh
O=C1c2cnc(-c3cc4ccccc4o3)nc2OCCN1CC1CC1	i
COc1cccc(C(=O)N[C@@H]2CN(c3ccccn3)C[C@H]2CN(C)C)c1	28µM*
CC1=C(C(=O)c2ccc(Cl)cc2)C(c2ccccc2)NC(=O)N1 (stereo not given)	i
COc1ccc(CC(=O)N[C@H]2[C@H](O)[C@H](O)C[C@@H]2c2ccc(C(F)(F)F)nc2)cc1	i
Cc1ccc(SCCC(=O)OCC(=O)c2cc(Cl)ccc2Cl)cc1	i
CCOC(=O)c1cnc2ccc(OC)cc2c1Nc1ccc(C(C)=O)cc1	i
CC(NC(=O)CCc1ccccc1)C(=O)N1CCN(c2ccccn2)CC1 (stereo not given)	25µM*
CC(C)Cn1c(SCc2noc(-c3ccc(Cl)cc3)n2)nnc1N1CCOCC1	i
Cc1csc(NC(=O)CSc2c3c(nc4cc(Cl)ccc24)CCCC3)n1	i
CCCCn1nc(C(=O)NCCNS(=O)(=O)c2cc(C)ccc2C)c2ccccc2c1=O	i
O=C(N[C@H]1CCN2C(=O)c3cc(-c4cccc(C(F)(F)F)c4)ccc3NC(=O)[C@H]12)c1cnccn1	i
Cc1ccc(-c2cc3c(=O)n(CC(O)c4ccc(C)c(C)c4)ccn3n2)c(C)c1 (stereo not given)	35µM*
O[C@@H]1C[C@@H](c2nc(-c3ccccn3)no2)N(Cc2ccccc2)C1	i
Cc1cc(-c2cc3c(cn2)CN(CC2CCOCC2)CCN3)ccn1	35µM*
O=C(O)CNS(=O)(=O)c1ccc2c(c1)CCC2	i
CCc1ccc(OCc2nn3c(=O)c4ccccc4nc3s2)cc1	i
CC1(C(=O)N2CCCC2)CCCc2cnc(Nc3cccnc3)nc21 (stereo not given)	i
Cc1cccc(C)c1NC(=O)c1cc2ccccc2oc1=O	i
COc1ccc(OCc2nc(C3CN(C(=O)C4(c5ccccc5)CC4)C3)no2)cc1	i
COC(=O)c1c(C)[nH]c(C(=O)OCC(=O)Nc2ccc(Cl)cn2)c1C	i
C=CCNC(=O)NC(=O)CN1CCc2ccccc2C1	i
CCc1ccc(N2CC(c3noc(-c4cc(F)cc(F)c4)n3)CC2=O)cc1 (stereo not given)	i
O=C(COC(=O)c1cccnc1Nc1cccc(C(F)(F)F)c1)NCc1ccc2c(c1)OCO2	i
CN(C)C[C@@H]1CN(c2ncccn2)C[C@H]1NC(=O)c1ccccc1F	28µM*
O=[S+]1([O-])NC2(CCN(CC3CCCCC3)CC2)COc2ccccc21	71µM*
Cc1ncoc1C(=O)NCc1cc(Cl)cc2c(C)c(-c3ccccc3)[nH]c12	35µM*

Assay outcomes (PubChem BioAssay)
